Reference: the supplement of paper PMC8975748
Counter-ions that a name gives are not always drawn.

The compounds below were run on Saccharomyces cerevisiae BY4741 SeMeCo community (assay: z-score of subpopulation abundance vs DMSO median, subpopulation auxotrophic for HL; higher = larger share of this subpopulation than in DMSO controls). Conditions: 10 µM; 24 h; SM minimal medium; subpopulation (auxotrophy): HL.
Method: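 Fluorescent four-plasmid SeMeCo (self-establishing metabolically cooperating S. cerevisiae BY4741 community; plasmids pH-mRuby2, pL-mWasabi, pU-eCFP, pM-TagRFP657) was grown 24 h in minimal SM medium with each Selleck FDA-approved drug at 10 µM in 384-well plates. Cells were fixed and imaged by high-content confocal microscopy. For each auxotrophic subpopulation (and the prototroph), a z-score gives the deviation from the DMSO vehicle-control population median.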

SMILES	z-score of subpopulation abundance
O=[N+]([O-])C(Br)(CO)CO [Bronopol]	-1.08
CCCCCCCCCCCCCCCC[n+]1ccccc1 [Cetylpyridinium Chloride]	13.5
C[N+](C)(C)CCCCCCCCCC[N+](C)(C)C [Decamethonium Bromide]	-0.3
CC(=O)OCC1=C(C(=O)O)N2C(=O)C(N)C2SC1 (centres undefined) [7-Aminocephalosporanic acid]	-0.23
CC(=O)O[C@H]1C[C@@H]2CC[C@@H]3[C@H](CC[C@@]4(C)[C@H]3C[C@H]([N+]3(C)CCCCC3)[C@@H]4OC(C)=O)[C@@]2(C)C[C@@H]1[N+]1(C)CCCCC1 [Pancuronium dibromide]	0.38
CC[C@H]1[C@@H]2C[C@H]3[C@@H]4N(C)c5ccccc5[C@]45C[C@@H]([C@@H]2[C@H]5O)N3[C@@H]1O [Ajmaline]	-1.02
CCC1=C[C@H]2CN3CCc4c([nH]c5ccccc45)[C@](C(=O)OC)(C2)[C@H]13 [Catharanthine]	-1.12
N#Cc1nn(-c2c(Cl)cc(C(F)(F)F)cc2Cl)c(N)c1[S+]([O-])C(F)(F)F (centres undefined) [Fipronil]	0.71
CNC1CC(N)C(O)C(OC2OC(CO)C(O)C3OC4(OC(C(N)CO)C(O)C(O)C4O)OC23)C1O (centres undefined) [Hygromycin B]	-0.22
O=c1[nH]c2ccccc2n1CCCN1CCC(n2c(=O)[nH]c3cc(Cl)ccc32)CC1 [Domperidone]	0.19
COc1ccc(C=O)cc1 [p-Anisaldehyde]	-0.29
COc1ccc2[nH]cc(CCN)c2c1 [5-Methoxytryptamine]	-0.31
CCOC(=O)Nc1ccc(NCc2ccc(F)cc2)cc1N [Retigabine 2HCl]	1.24
Oc1cc(Cl)ccc1Oc1ccc(Cl)cc1Cl [Triclosan]	-0.78
CC[C@@]1(O)C(=O)OCc2c1cc1n(c2=O)Cc2cc3ccccc3nc2-1 [Camptothecin]	-0.59
CC(NC(C)(C)C)C(=O)c1cccc(Cl)c1 (centres undefined) [Amfebutamone (Bupropion) HCl]	0.03
C[CH2][Hg][S]c1ccccc1C(=O)[O-].[Na+] [Thimerosal]	11.9

SMILES	z-score of subpopulation abundance
Nc1ccncc1 [4-Aminopyridine]	0.38
CC[C@H]1CN2CC[C@]3(C(=O)Nc4ccccc43)[C@@H]2C[C@@H]1/C(=C\OC)C(=O)OC [Rhynchophylline]	0.04
CCN(C)C(=O)Oc1cccc([C@H](C)N(C)C)c1 [Rivastigmine]	-0.54
Nc1nc(N)nc(NC2CC2)n1 [Cyromazine]	-0.97
CC[C@@H](C(N)=O)N1CCCC1=O [Levetiracetam]	-1.01
C[N+]12CCC(CC1)C(OC(=O)C(O)(c1ccccc1)c1ccccc1)C2 (centres undefined) [Clidinium Bromide]	-0.33
COc1ccc2c(c1)[C@]13CCCC[C@@H]1[C@H](C2)N(C)CC3 [Dextromethorphan hydrobromide hydrate]	-0.33
C=CN1CCCC1=O.II [Povidone iodine]	2.13
C=C[C@H]1CN2CC[C@H]1C[C@H]2[C@H](O)c1ccnc2ccccc12 [Cinchonidine]	-0.64
COC(=O)C1=CCCN(C)C1 [Arecoline HBr]	0.21
C[C@H]1O[C@H](O[C@H]2[C@H](O)[C@@H](O)[C@@H](O)[C@H](O)[C@@H]2O)[C@@H](N)C[C@@H]1NC(=N)C(=O)O [Kasugamycin hydrochloride]	-0.07
O=C(O[C@H]1C[N+]2(CCCOc3ccccc3)CCC1CC2)C(O)(c1cccs1)c1cccs1 [Aclidinium Bromide]	-1.16
CC[N+](C)(CC)CCOC(=O)C(O)(c1ccccc1)c1ccccc1 [Methylbenactyzine Bromide]	-0.61
CN(C)[C@@H]1C(=O)C(C(N)=O)=C(O)[C@@]2(O)C(=O)C3=C(O)c4c(O)cccc4[C@@](C)(O)[C@H]3[C@H](O)[C@@H]12 [Oxytetracycline (Terramycin)]	0.77
C=C(C)[C@H]1Cc2c(ccc3c2O[C@@H]2COc4cc(OC)c(OC)cc4[C@@H]2C3=O)O1 [Rotenone (Barbasco)]	0.53
COc1ccc2c3c([nH]c2c1)C(C)=NCC3 [Harmaline]	1.95
N[C@@H]1C[C@H]1c1ccccc1 [Tranylcypromine (2-PCPA) HCl]	-0.72
